In assay [1] the target is Bile acid receptor (Homo sapiens) (UniProt Q96RI1). The assay is described as follows: qHTS assay for small molecule antagonists of farnesoid X receptor signaling (AID 588526). Also: potency is read from the fitted curve at half-maximal effect. Put shortly: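 Beta-lactamase reporter antagonist mode: HEK293T FXR-UAS-bla cells, titrated compound, CDCA stimulation, 16 h 37 C, CCF4 dye 2 h RT. Data normalized to CDCA 50 uM and DMSO; Hill-fit IC50.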

The target of assay [2] is Glucocorticoid receptor (Homo sapiens) (UniProt P04150). The assay is described as follows: qHTS assay for small molecule agonists of glucocorticoid receptor signaling (AID 588532; active = well fitted curve in the direction sought with a large enough effect in the signal ratio, with a control signal flat; the % refers to the signal ratio;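 also: 100% = dexamethasone at 0.1 µM and 0% = DMSO only wells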). Particulars: HeLa MMTV-bla, beta-lactamase ratio, agonist, 18 h; stronger effect = higher value; percent of dexamethasone control, DMSO zero. Put shortly:
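Quantitative HTS using CellSensor MMTV-bla HeLa cells in charcoal/dextran-treated serum; compounds tested up to 92 uM. After 18 h at 37 C, CCF4 dye reported reporter induction.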
Background: In qHTS, concentration-response curves come from the screen itself.

For assay [3] the target is unchanged. The assay is described as follows: qHTS assay for small molecule antagonists of glucocorticoid receptor signaling (AID 588533; active = well fitted inhibition curve with a large enough effect in the signal ratio, with a control signal flat, not every such curve was filed as active; the % refers to the signal ratio;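 also: cells stimulated with 2 nM dexamethasone as agonist; % is scaled to controls: 0 for no effect and ±100 for the full control effect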). The method, boiled down:
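Antagonist-mode qHTS: compound titrations added to GRE-bla HeLa cells, then dexamethasone 2 nM final; 18 h, 37 C. CCF4 FRET fluorescence normalized to dexamethasone and DMSO; IC50 from Hill fit.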

Assay [4] addresses Peroxisome proliferator-activated receptor gamma (Homo sapiens) (UniProt P37231). The assay is described as follows: qHTS assay for small molecule antagonists of peroxisome proliferator-activated receptor gamma signaling (AID 588537; active = well fitted inhibition curve with a large enough effect in the signal ratio, with a control signal flat, not every such curve was filed as active; the % refers to the signal ratio;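 also: reporter cells co-stimulated with 50 nM rosiglitazone agonist during compound treatment; % of control where 0% means no effect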). Put shortly: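 Antagonist-mode β-lactamase reporter screen run as a titration series. HEK293 PPARγ-UAS-bla cells are stimulated with rosiglitazone (50 nM final) for 16 h, then CCF4 is read at 460/530 nm. Data are scaled between DMSO and rosiglitazone and fitted to the Hill equation.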

Assay [5] concerns the target Vitamin D3 receptor (Homo sapiens) (UniProt P11473). The assay is described as follows: qHTS assay for small molecule agonists of vitamin D receptor signaling (AID 588543).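 Also: 0% = DMSO basal and 100% = reference agonist control.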 Put shortly: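 qHTS in agonist mode: compound titrations stimulate a VDR-driven β-lactamase reporter in HEK293T cells over 16 h at 37 °C. Response normalized to 50 nM 1α,25-dihydroxyvitamin D3 = 100%, DMSO = 0%; Hill fitting gives EC50 and maximal response.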

Assay [6] in a line: qHTS assay for small molecule agonists of the antioxidant response element (ARE) signaling pathway (AID 651741; active = well fitted activation curve with a large enough effect in the signal ratio; the % refers to the signal ratio; also: potency is read from the fitted curve at half-maximal effect; as to activation: % of control where 0% means no effect). The method, boiled down:
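Beta-lactamase reporter under ARE control in HepG2 cells, 2,000 per well, was induced by 16 h compound treatment at 37 C. Read-out was fluorescence from LiveBLAzer B/G FRET substrate after 2 h at room temperature.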

Assay [7] can be described thus: qHTS assay for small molecule activators of the nuclear factor-kappa B (NF-kB) signaling pathway (AID 651749; active = well fitted activation curve with a large enough effect in the signal ratio; the % refers to the signal ratio; also: potency is read from the fitted curve at half-maximal effect; as to activation: series mostly up to about 77 µM; % of control where 0% means no effect). The conditions noted are these: NF-kB-bla ME-180 cells, beta-lactamase FRET ratio, 16 h; activation: stronger effect = higher value. The method, boiled down: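 Activation measured after 16 hr compound treatment at 37C, 5% CO2, of 2,000 ME-180 cells/well stably expressing an NF-kB response element–driven beta-lactamase reporter, via FRET-disruption fluorescence.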

The target in assay [8] is Androgen receptor (Homo sapiens) (UniProt P10275). The assay is described as follows: qHTS assay for small molecule agonists of androgen receptor signaling (AID 588515; active = well fitted curve in the direction sought with a large enough effect in the signal ratio, with a control signal flat; the % refers to the signal ratio; also: % is scaled to controls: 0 for no effect and ±100 for the full control effect). The conditions noted are these: AR-UAS-bla HEK293, beta-lactamase ratio, agonist 16 h; activation: stronger effect = higher value. Put shortly: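 Stimulation of an AR-responsive β-lactamase reporter in GripTite HEK293 cells was measured after 16 h compound exposure at 37 °C, via CCF4 fluorescence after 2 h RT. EC50 from Hill fits, normalized to R1881 at 30 nM.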

Assay [9] shares this target. The assay is described as follows: qHTS assay for small molecule antagonists of androgen receptor signaling (AID 588516; active = well fitted curve in the direction sought with a large enough effect in the signal ratio, with a control signal flat, not every such curve was filed as active; the % refers to the signal ratio; also: % is scaled to controls: 0 for no effect and ±100 for the full control effect). The method, boiled down:
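Antagonist-mode qHTS: inhibition of R1881 (10 nM)-driven beta-lactamase expression in GripTite HEK 293 cells is measured after 16 h; values are Hill-derived IC50s normalized between R1881 and DMSO wells.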

“And” between values parts separate entries of the source, which are not always exact repeats. Equal values may be shown once. Records with an inconclusive call do not appear. Values without a mark were called inactive. The source made the active and inactive calls. Unless noted, calls follow the shape of the full dose curve.

Chain of Peroxisome proliferator-activated receptor gamma (Homo sapiens) (P37231 whole entry, looked up): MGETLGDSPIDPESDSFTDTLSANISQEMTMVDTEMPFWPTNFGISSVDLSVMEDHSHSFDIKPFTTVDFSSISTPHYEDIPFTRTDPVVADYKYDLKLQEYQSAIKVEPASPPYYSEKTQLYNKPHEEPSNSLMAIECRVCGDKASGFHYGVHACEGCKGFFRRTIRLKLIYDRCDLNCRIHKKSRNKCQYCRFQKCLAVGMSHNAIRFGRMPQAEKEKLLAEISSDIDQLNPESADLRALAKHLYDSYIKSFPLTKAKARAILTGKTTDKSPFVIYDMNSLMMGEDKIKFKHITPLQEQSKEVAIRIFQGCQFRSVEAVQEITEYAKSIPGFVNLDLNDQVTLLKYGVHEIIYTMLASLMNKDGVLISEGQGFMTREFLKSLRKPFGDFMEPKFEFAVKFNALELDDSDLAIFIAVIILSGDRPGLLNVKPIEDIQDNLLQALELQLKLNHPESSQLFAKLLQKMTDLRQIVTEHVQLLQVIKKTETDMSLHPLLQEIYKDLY
Chain of Glucocorticoid receptor (Homo sapiens) (P04150 whole entry, looked up): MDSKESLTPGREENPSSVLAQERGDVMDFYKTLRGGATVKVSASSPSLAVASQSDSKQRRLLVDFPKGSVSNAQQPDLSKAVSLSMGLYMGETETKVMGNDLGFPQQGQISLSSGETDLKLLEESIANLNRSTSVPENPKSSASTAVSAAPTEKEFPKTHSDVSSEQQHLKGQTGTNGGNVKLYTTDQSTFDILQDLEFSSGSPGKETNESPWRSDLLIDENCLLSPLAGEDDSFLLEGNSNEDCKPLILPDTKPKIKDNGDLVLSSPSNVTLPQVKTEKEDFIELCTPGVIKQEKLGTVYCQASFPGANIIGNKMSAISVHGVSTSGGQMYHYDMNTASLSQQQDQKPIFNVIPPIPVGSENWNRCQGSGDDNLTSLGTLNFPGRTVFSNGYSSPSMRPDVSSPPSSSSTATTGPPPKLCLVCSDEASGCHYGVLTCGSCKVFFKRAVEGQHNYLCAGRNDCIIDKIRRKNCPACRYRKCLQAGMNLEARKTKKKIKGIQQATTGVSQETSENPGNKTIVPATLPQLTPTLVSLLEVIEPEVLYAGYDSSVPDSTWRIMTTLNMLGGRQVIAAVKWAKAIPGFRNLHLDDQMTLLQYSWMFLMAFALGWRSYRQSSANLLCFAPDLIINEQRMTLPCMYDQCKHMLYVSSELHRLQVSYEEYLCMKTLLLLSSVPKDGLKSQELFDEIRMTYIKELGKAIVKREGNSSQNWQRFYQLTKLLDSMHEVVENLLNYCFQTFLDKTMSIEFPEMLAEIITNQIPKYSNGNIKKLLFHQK
Chain of Bile acid receptor (Homo sapiens) (Q96RI1 whole entry, looked up): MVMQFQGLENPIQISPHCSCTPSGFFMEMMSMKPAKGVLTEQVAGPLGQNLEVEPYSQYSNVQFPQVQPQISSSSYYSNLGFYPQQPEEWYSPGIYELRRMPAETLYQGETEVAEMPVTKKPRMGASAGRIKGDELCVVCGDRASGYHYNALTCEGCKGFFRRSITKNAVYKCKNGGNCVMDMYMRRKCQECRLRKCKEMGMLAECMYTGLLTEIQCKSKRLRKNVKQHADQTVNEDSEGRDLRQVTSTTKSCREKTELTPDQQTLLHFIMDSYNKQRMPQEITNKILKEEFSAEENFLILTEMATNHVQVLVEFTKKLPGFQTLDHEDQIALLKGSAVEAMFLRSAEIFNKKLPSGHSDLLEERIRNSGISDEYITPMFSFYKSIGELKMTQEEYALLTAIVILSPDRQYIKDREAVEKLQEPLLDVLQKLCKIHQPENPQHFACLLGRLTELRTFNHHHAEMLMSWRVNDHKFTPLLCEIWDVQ
Chain of Androgen receptor (Homo sapiens) (P10275 whole entry, looked up): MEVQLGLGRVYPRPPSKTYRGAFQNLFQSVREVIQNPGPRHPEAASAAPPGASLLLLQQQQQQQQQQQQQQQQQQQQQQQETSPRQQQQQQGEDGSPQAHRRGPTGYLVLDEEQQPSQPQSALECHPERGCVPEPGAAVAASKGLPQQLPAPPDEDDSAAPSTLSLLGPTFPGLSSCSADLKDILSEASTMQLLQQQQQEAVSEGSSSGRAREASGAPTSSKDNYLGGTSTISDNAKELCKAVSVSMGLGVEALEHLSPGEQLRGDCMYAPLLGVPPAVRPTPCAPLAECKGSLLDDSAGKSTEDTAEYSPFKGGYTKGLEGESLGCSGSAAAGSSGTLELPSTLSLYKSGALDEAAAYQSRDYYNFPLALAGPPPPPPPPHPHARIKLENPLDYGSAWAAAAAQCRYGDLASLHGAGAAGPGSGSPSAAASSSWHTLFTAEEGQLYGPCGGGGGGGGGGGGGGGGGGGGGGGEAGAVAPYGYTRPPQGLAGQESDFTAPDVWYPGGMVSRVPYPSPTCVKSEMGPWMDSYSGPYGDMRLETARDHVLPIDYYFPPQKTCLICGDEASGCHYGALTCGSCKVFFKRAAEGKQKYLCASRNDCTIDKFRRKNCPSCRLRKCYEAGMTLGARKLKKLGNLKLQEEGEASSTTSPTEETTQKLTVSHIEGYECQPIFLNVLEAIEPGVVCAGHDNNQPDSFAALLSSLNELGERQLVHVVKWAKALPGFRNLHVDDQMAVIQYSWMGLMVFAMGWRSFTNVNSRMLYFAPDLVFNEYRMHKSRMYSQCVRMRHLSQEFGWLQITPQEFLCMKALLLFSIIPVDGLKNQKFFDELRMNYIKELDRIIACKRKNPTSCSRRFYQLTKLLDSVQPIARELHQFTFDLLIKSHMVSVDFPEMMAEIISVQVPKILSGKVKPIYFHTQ
Chain of Vitamin D3 receptor (Homo sapiens) (P11473 whole entry, looked up): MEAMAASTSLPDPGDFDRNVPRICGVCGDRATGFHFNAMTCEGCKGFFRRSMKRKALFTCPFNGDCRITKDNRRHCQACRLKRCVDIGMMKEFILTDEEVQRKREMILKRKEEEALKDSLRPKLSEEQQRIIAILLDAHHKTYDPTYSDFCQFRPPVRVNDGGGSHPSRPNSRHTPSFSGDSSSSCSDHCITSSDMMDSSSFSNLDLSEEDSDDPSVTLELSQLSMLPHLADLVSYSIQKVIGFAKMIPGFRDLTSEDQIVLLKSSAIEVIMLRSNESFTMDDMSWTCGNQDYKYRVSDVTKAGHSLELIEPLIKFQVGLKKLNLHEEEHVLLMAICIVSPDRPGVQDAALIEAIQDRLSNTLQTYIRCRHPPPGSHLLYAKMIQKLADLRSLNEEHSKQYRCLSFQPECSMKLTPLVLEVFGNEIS

For the molecule `CCCCOC(=O)[C@@H](C)Oc1ccc(Oc2ccc(C(F)(F)F)cn2)cc1`, the Potency result in [1], in assay [3], in assay [4] and in assay [6] was “inactive” in each case. For the same molecule, the activation in assay [2] was -9.59%; in assay [7], -0.296% and -2.63%. Further, the outcome in [5] was inactive.

On to `CC(=O)N(CCN(C(C)=O)C(C)=O)C(C)=O`, for which the activation is 11.2% in assay [8], -10.7% in [2] and -1.08% in assay [7]. Besides, the call in assay [9] and in assay [5] was inactive. Besides, the Potency entry in assay [1], in assay [3] and in [6] was “inactive” each time.

With `CC(=O)Nc1ccc(N=Nc2cc(C)ccc2O)cc1`, the activation in [8] is -4.42%; in assay [2], -3.33%; in [7], -1.84%. In addition, the molecule was called inactive in assay [9] and in assay [5]. Moreover, in [6], the Potency is 17.2 µM (active).

Turning to `CC(C)=CCC[C@@H](C)[C@H]1CC[C@@]2(C)C3=C(CC[C@]12C)[C@@]1(C)CC[C@H](O)C(C)(C)[C@@H]1CC3`, the results for the activation in assay [8], in [2] and in assay [7] were 6.85%, 8.87% and 1.26%, respectively. For the same molecule, the Potency result in [1], in assay [3] and in [6] was “inactive” each time.

Regarding `O=S(c1ccc(Cl)cc1)c1cc(Cl)c(Cl)cc1Cl` (stereo not drawn), the activation was -11.5% in [8] and 1.68% in assay [2]. In addition, the Potency entry in assay [1] is “inactive”. Also, the result in [5] was inactive. Further, the values for the Potency in assay [6] and in [7] were 54.5 µM (active) and 7.94 µM (active), respectively.

As for `CCSC(=O)N(CC(C)C)CC(C)C`, the activation in [8] was 3.31%; in assay [2], -2.35%; in assay [7], -0.513%. Moreover, the outcome in assay [9] and in assay [5] was inactive. For the same molecule, in assay [6], the Potency result was “inactive”.

As to `C=C(C)C(=O)OCCCCCCCCCCCC`, the values for the activation in [2] and in assay [7] were -1.63% and -0.811%, respectively. Also, the Potency result in assay [4] was “inactive”.

As for `O=C1CCCCCCCCCCC1`, the activation in assay [2] was -8.83%. Besides, the Potency entry in assay [3], in assay [4] and in assay [6] was “inactive” throughout.

As to `CCCCC(CC)COP(=O)(O)OCC(CC)CCCC` (stereo not drawn), the Potency entry in assay [1] is “inactive”. In addition, in assay [2], the activation was -13.4%. Besides, in assay [5], the molecule was classed as inactive. In addition, the Potency in [6] is 54.5 µM (active).

On to `COc1nc(C)nc(NC(=O)NS(=O)(=O)c2ccccc2OCCCl)n1`, for which the Potency result in [1] and in assay [3] was “inactive” in each case. In addition, the activation was -18.5% in assay [2] and 0.852% in assay [7]. The molecule was called inactive in [5].

For `Nc1nc(N)nc(-c2ccccc2)n1`, the activation in assay [2] is -8.55%; in [7], 0.267%. The Potency result in [3] and in [6] was “inactive” in each case.

Turning to `CC1(C)CC(OC(=O)CCCCCCCCC(=O)OC2CC(C)(C)NC(C)(C)C2)CC(C)(C)N1`, the results for the activation in assay [2] and in assay [7] were -2.43% and 2.54%, respectively. Also, in assay [3], the Potency entry is “inactive”. In addition, in assay [5], the molecule was called inactive.

Take `O=c1[nH]sc2ccccc12`: the Potency in assay [1] is 44.7 µM (active); in [6], 27.3 µM (active). The figures for the activation in assay [2] and in assay [7] were -3.87% and -1.58%, respectively. Moreover, the Potency result in assay [4] is “inactive”. For the same molecule, in assay [5], the molecule was called inactive.

`COCCO`: the activation in assay [2] was 2.41% and 1.59%. The Potency result in assay [3] and in [6] was “inactive” each time.

Regarding `C#CCOC(=O)[C@@H](C)Oc1ccc(Oc2ncc(Cl)cc2F)cc1`, the Potency result in assay [1] and in assay [4] was “inactive” each time. In addition, the result in [5] was inactive.

As to `CCC(=O)OCCc1ccccc1`, the Potency result in assay [1], in [3] and in assay [6] was “inactive” each time. The activation in assay [2] is -12.1%; in assay [7], 1.34%.

For the molecule `CC/C=C/CCCCCCCCCCOC(C)=O`, the activation in assay [2] is 2.34%. Further, the Potency result in assay [3], in assay [4] and in [6] was “inactive” each time. For the same molecule, the outcome in assay [5] was inactive.

With `O=C(O)C(c1ccc(Cl)cc1)c1ccc(Cl)cc1`, the Potency result in [1] is “inactive”. The call in assay [5] was inactive.

With `Cl[Si](Cl)(c1ccccc1)c1ccccc1`, the Potency result in [1], in assay [3] and in [4] was “inactive” in each case. Further, the activation in assay [2] is 0.877%. For the same molecule, in [6], the Potency was 54.5 µM (active).

In the case of `CCCN(CCC)c1c([N+](=O)[O-])cc(C(F)(F)F)c(N)c1[N+](=O)[O-]`, the Potency result in [1] was “inactive”. Further, in assay [2], the activation is -4.44%.

On to `C/C=C/C/C=C\CCCCCCCCOC(C)=O`, for which the Potency result in assay [1], in assay [4] and in assay [6] was “inactive” each time. Besides, the call in [5] was inactive. Moreover, in assay [7], the activation is -0.792%.

Regarding `CC(=O)CC(=O)Nc1ccccc1C`, the activation in assay [2] was 2.41%; in assay [7] it was -0.183%. In [3], the Potency entry is “inactive”. In addition, the outcome in assay [5] was inactive.

Turning to `CCCCOCC(C)O` (stereo not drawn), the activation in [2] is -3.25%; in assay [7], 0.734% and -0.5%. Further, the Potency entry in assay [3] and in [4] was “inactive” throughout. In addition, the outcome in assay [5] was inactive.

`CCCCCCCCCCCCCc1ccccc1`: the Potency entry in assay [1], in assay [4] and in [6] was “inactive” throughout. The activation was -7.21% in [2] and -0.242% in assay [7]. Also, the outcome in [5] was inactive.

Turning to `c1ccc2cc3ccccc3cc2c1`, the Potency result in assay [1], in [3] and in [6] was “inactive” each time. In addition, the activation in assay [2] is 13.3%.

On to `CCO[Si](CCC#N)(OCC)OCC`, for which the Potency result in [1], in [3], in assay [4] and in [6] was “inactive” throughout. Also, the activation in assay [2] was 2.23%; in assay [7], 0.629%.

With `CO[Si](OC)(OC)c1ccccc1`, in assay [2], the activation was -5.49%. Further, the Potency result in assay [3] is “inactive”. In addition, in [5], the molecule was classed as inactive.

Consider `O=c1n(CCO)c(=O)n(CCO)c(=O)n1CCO`, for which the Potency entry in [1] is “inactive”. For the same molecule, the result in assay [5] was inactive. Besides, in [6], the Potency is 30.6 µM (active). Besides, the activation in [7] is 4.3%.

As to `COC(=O)C1CCC(C(=O)OC)CC1` (stereo not drawn), the Potency entry in assay [1], in [4] and in assay [6] was “inactive” in each case. For the same molecule, in assay [5], the molecule was called inactive. Besides, in assay [7], the activation was -2.67%.

As for `O=C(O)CCCCCCCCCCC(=O)O`, the Potency result in [1] and in [6] was “inactive” throughout. Besides, the activation in [2] is -1.99%. In addition, in [5], the result was inactive.

In the case of `CCCCOCCOCCO`, the activation in assay [2] was -5.88%; in assay [7] it was -0.601%. The Potency entry in [3] and in assay [6] was “inactive” each time. Besides, the molecule was called inactive in assay [5].

As to `C1CCC2(CCCCO2)OC1`, in [2], the activation is -8.41%. In addition, in [5], the molecule was classed as inactive. Further, the Potency entry in assay [6] is “inactive”.

Consider `c1ccc(B(c2ccccc2)c2ccccc2)cc1`, for which the Potency entry in [1] and in assay [3] was “inactive” throughout. Moreover, the activation was -5.17% in assay [2] and -3.07% in assay [7]. The outcome in [5] was inactive.

The values above are taken from PubChem BioAssay (NCATS).
